{"source": "PubChem BioAssay AID463190", "about": "(Sanford-Burnham Center for Chemical Genomics, 2010)", "note": "Among all 330,000 compounds or so, about 7,300 (2.2%) were called active.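 The calls were made as follows: active = inhibition of at least 40%; inactive = the rest.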 For the sample, actives were picked, then their nearest neighbours and some compounds at random."}
{"assay": "growth inhibition of tim10-1 ts yeast – luminescence, uHTS, primary screen (AID 463190);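 also: mutant grown at 25 °C; 0% = DMSO wells with yeast and 100% = wells holding no yeast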", "details": "S. cerevisiae tim10-1 ts strain growth, BacTiter-Glo, 24 h; at 20 µM; hits give high values"}
{"compound": "CCOC(=O)CN1CC23C=CC(O2)C(C(=O)Nc2ccc(F)cc2)C3C1=O", "note": "(stereo not given)", "inhibition": "3.99% (inactive)"}
{"compound": "CC(=O)NC(CC(=O)Nc1cccc(S(=O)(=O)N2CCCC2)c1)c1ccccc1", "note": "(stereo not given)", "inhibition": "19.9% (inactive)"}
{"compound": "CC(C)NS(=O)(=O)c1ccc(OCC(=O)NC2CCCCCC2)cc1", "inhibition": "4.48% (inactive)"}
{"compound": "Cc1ccc([N+](=O)[O-])c(OCCCNCC(C)O)c1", "note": "(stereo not given)", "inhibition": "2.12% (inactive)"}
{"compound": "Cc1[nH]n(-c2ccccc2)c(=O)c1CCOC(=O)c1ccc(C(F)(F)F)cc1", "inhibition": "16.7% (inactive)"}
{"compound": "O=C(NN=Cc1ccc(N2CCOCC2)cc1)c1cc2ccccc2cc1O", "inhibition": "0.793% (inactive)"}
{"compound": "O=S(=O)(c1cccs1)N1CCN(CCOc2ccccc2)CC1", "inhibition": "8.64% (inactive)"}
{"compound": "N/C(=N\\OC(=O)CCn1cccc(C(F)(F)F)c1=O)c1ccc(OC(F)(F)F)cc1", "inhibition": "-0.346% (inactive)"}
{"compound": "COC(=O)CC(=O)N1CCN(c2ccc(Cl)c(Cl)c2)CC1", "inhibition": "5.73% (inactive)"}
{"compound": "C/C(=N/NC(=S)Nc1ccccc1)c1ccc2c(c1)OCO2", "inhibition": "36.6% (inactive)"}
{"compound": "CC1(C)CC(=O)C=C(c2ccc(Cl)c(C(F)(F)F)c2)C1", "inhibition": "0.973% (inactive)"}
{"compound": "CC(C)c1cc(CN2CCOCC2)cc(C(C)C)c1O", "inhibition": "-5.76% (inactive)"}
{"compound": "Cc1ccc(C(=O)C(C)OC(=O)Cc2n[nH]c(=O)c3ccccc23)cc1C", "note": "(stereo not given)", "inhibition": "-2.29% (inactive)"}
{"compound": "O=C(CCCN1C(=O)/C(=C/c2ccccc2)SC1=S)Nc1ccc(O)cc1", "inhibition": "40.5% (active)"}
{"compound": "Oc1c(Cl)cc(Cl)c(Cl)c1Cc1c(O)c(Cl)cc(Cl)c1Cl", "inhibition": "91% (active)"}
{"compound": "COc1ccc(C(=O)NC(=S)NNC(=O)c2c(-c3ccccc3)noc2C)cc1", "inhibition": "41.5% (active)"}
{"compound": "O=C(CN1CCCCCC1)NCCN1C(=O)S/C(=C\\c2ccccc2Cl)C1=O", "inhibition": "12.4% (inactive)"}
{"compound": "COc1ccc(OC)c2sc(NC(=O)C3COc4ccccc4O3)nc12", "note": "(stereo not given)", "inhibition": "47.3% (active)"}
{"compound": "Cc1ccc(C(C)C)cc1OCC(=O)Nc1ccccc1N1CCCC1", "inhibition": "-15.9% (inactive)"}
{"compound": "S=C(NCCCc1ccccc1)Nc1ccc(Br)cc1", "inhibition": "64.1% (active)"}
{"compound": "Cc1ccc(NS(=O)(=O)c2ccc(-c3ccc(=O)[nH]n3)o2)c(C)c1", "inhibition": "1.41% (inactive)"}
{"compound": "O=C(Nc1cccc(Cl)c1)C1CCCN(c2cnccn2)C1", "note": "(stereo not given)", "inhibition": "-8.48% (inactive)"}
{"compound": "O=S(=O)(Nc1ccccn1)c1cccc(S(=O)(=O)c2ccc(Cl)cc2)c1", "inhibition": "14.9% (inactive)"}
{"compound": "CC(=O)Nc1ccc(C(=O)/C=C/c2ccc[nH]2)cc1", "inhibition": "-13.3% (inactive)"}
{"compound": "COc1ccc(CCCc2nnc(SCc3nc4ccccc4c(=O)[nH]3)n2C)cc1", "inhibition": "19.4% (inactive)"}
{"compound": "C/C(=N/NC(=O)c1cc(Cl)ccc1O)C12CC3CC(CC(C3)C1)C2", "inhibition": "50.7% (active)"}
{"compound": "COc1ccc(CN2CC(C(=O)NCCc3ccc(Cl)cc3)CC2=O)cc1", "note": "(stereo not given)", "inhibition": "-2.13% (inactive)"}
{"compound": "COc1cccc(C(=O)N/N=C(\\C)c2cccc(NC(=O)c3ccc(F)cc3)c2)c1OC", "inhibition": "20.1% (inactive)"}
{"compound": "CCN(c1ccccc1)S(=O)(=O)c1ccc2[nH]c(=O)[nH]c2c1", "inhibition": "11.5% (inactive)"}
{"compound": "O=C(CN1CCN(C(=S)NC2CCCC2)CC1)Nc1ccc(Oc2ccccc2)cc1", "inhibition": "12.6% (inactive)"}
{"compound": "O=[N+]([O-])c1ccc(N/N=C/c2ccccc2)cc1", "inhibition": "40.7% (active)"}
{"compound": "CN=c1scc(-c2cc(OC)ccc2OC)n1/N=C/c1c(C)[nH]c2ccccc12", "inhibition": "46% (active)"}
{"compound": "Cc1cn(COC/C=C/c2ccccc2)c(=O)[nH]c1=O", "inhibition": "7.72% (inactive)"}
{"compound": "O=C1COc2ccc(S(=O)(=O)Nc3ccc(OC(F)(F)F)cc3)cc2N1", "inhibition": "18.6% (inactive)"}
{"compound": "C=CCOc1ccc(/C=C2/C(=O)ON=C2C)cc1OCC", "inhibition": "5.79% (inactive)"}
{"compound": "COC(=O)c1cc(NC(=O)c2nn(C)c(=O)c3ccccc23)cc(C(=O)OC)c1", "inhibition": "13.9% (inactive)"}
{"compound": "CSc1ccc(S(=O)(=O)NC2CCCCC2)cc1", "inhibition": "45.6% (active)"}
{"compound": "CCCCCCOc1ccc(OC(=O)c2cccnc2)cc1", "inhibition": "7.23% (inactive)"}
{"compound": "Cc1cc(C)n(-c2nc(SCC(=O)N3CCCC3)c3c4c(sc3n2)CCCC4)n1", "inhibition": "52.2% (active)"}
{"compound": "COc1ccccc1C1SCCN1C(=O)c1ccc([N+](=O)[O-])cc1", "note": "(stereo not given)", "inhibition": "41.9% (active)"}
{"compound": "COC(=O)CN1C(=O)[C@H]2[C@@H](/C=C/c3ccccc3)N3C(=O)CN(Cc4ccccc4)C(=O)[C@@]3(Cc3ccccc3)[C@H]2C1=O", "inhibition": "8.2% (inactive)"}
{"compound": "O=C(NNC(=S)NC(=O)c1cn(-c2ccccc2)nc1-c1ccccc1)c1ccncc1", "inhibition": "13.6% (inactive)"}
{"compound": "O=C(CSC(=S)N1CCOCC1)c1ccccc1", "inhibition": "5.05% (inactive)"}
{"compound": "Cn1c(-c2sccc2OCc2cccc(C(F)(F)F)c2)n[nH]c1=S", "inhibition": "43.5% (active)"}
{"compound": "CC(C)(C)c1ccc(C(=O)NNC(=O)Cc2ccccc2)cc1", "inhibition": "-12.1% (inactive)"}
{"compound": "O=C(Oc1cccc(C(=S)N2CCOCC2)c1)c1cccc(Cl)c1", "inhibition": "39.2% (inactive)"}
{"compound": "CC(=O)c1ccc(NC(=S)NC(=O)CC(C)C)cc1", "inhibition": "14.6% (inactive)"}
{"compound": "COc1ccc2nc(C)cc(Nc3cccc(C(=O)O)c3)c2c1", "inhibition": "-1.42% (inactive)"}
{"compound": "COc1ccc(N2CCN(C(=O)CCSCc3ccccc3F)CC2)cc1", "inhibition": "40.2% (active)"}
{"compound": "Cc1ccccc1/C=C\\c1nc(O)c([N+](=O)[O-])c(=O)[nH]1", "inhibition": "-8.34% (inactive)"}
{"compound": "COc1cccc(-c2nn(C)c3sc(C(=O)N4CCN(c5ccccc5)CC4)cc23)c1", "inhibition": "24.7% (inactive)"}
{"compound": "NC(=O)C1=C[C@@H](c2ccc3c(c2)OCO3)C[C@@H](OCCCCO)O1", "inhibition": "-9.86% (inactive)"}
{"compound": "CC(=O)Oc1ccc(C(=O)Nc2nccs2)cc1", "inhibition": "8.42% (inactive)"}
{"compound": "CC(=O)N/C(=C\\c1ccccc1)C(=O)OC(C)C(=O)N(C)c1ccccc1", "note": "(stereo not given)", "inhibition": "4.65% (inactive)"}
{"compound": "COC(=O)Cc1ccc(NC(=S)NCc2ccc(Cl)cc2)cc1", "inhibition": "20.1% (inactive)"}
{"compound": "CC(=O)/C(=N\\Nc1ccc(Cl)cc1Cl)Sc1cccc2cccnc12", "inhibition": "53.2% (active)"}
{"compound": "CCOC(=O)C1Nc2ccc(C(F)(F)F)cc2C2C=CCC12", "note": "(stereo not given)", "inhibition": "26.6% (inactive)"}
{"compound": "CCN(CC)C(=O)Oc1ccc(OC(=O)N(CC)CC)cc1", "inhibition": "32.3% (inactive)"}
{"compound": "Cc1ccc(CNC(=O)CCC(=O)N2CC(C)Sc3ccccc32)cc1", "note": "(stereo not given)", "inhibition": "28.3% (inactive)"}
{"compound": "CN(c1ccc(OCC(=O)O)cc1)S(=O)(=O)c1ccc2ccccc2c1", "inhibition": "11.1% (inactive)"}
